The campaign covered roughly 5,500 compounds. About 2,000 (36%) were called active. Another 18% or so got no clear call; they are omitted. Cut-off read from the data, not from the text of the source: active = normalized growth mostly below about 0.91 (no sharp cut-off); inconclusive = no clear call, values can overlap the other calls; inactive = mostly above about 0.92. Some of the results follow.
Assay: chemical genetic growth profiling, strain panel (AID 1159580);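 note: tested at 20 µM; growth read once vehicle control cultures reached saturation at 30 °C; 1 = growth at the plate median or of vehicle wells; lower values mean less growth of the strain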
Details: S. cerevisiae deletion strains, growth OD

Measured: normalized growth

COC(=O)c1cc([N+](=O)[O-])ccc1S(=O)(=O)Cc1ccc(Cl)cc1
inactive: locus YAR019C, strain CDC15, active compounds read low 0.971 | locus YBL105C, strain PKC1, active compounds read low 0.983 | locus YBR135W, strain CKS1, active compounds read low 0.991 | locus YBR136W, strain MEC1, active compounds read low 0.967 | locus YBR160W, strain CDC28, active compounds read low 0.998 | locus YDL017W, strain CDC7, active compounds read low 0.985 | locus YDL028C, strain MPS1, active compounds read low 0.98 | locus YDL101C, strain DUN1, active compounds read low 0.987 | locus YDL108W, strain KIN28, active compounds read low 0.988 | locus YDL132W, strain cdc53, active compounds read low 0.991 | locus YDL214C, strain PRR2, active compounds read low 0.952 | locus YDR052C, strain DBF4, active compounds read low 0.996 | locus YDR054C, strain cdc34, active compounds read low 0.983 | locus YDR226W, strain ADK1, active compounds read low 0.985 | locus YDR477W, strain SNF1, active compounds read low 0.948 | locus YER123W, strain YCK3, active compounds read low 0.955 | locus YER133W, strain GLC7, active compounds read low 0.956 | locus YFL009W, strain cdc4, active compounds read low 0.99 | locus YFL029C, strain CAK1, active compounds read low 0.974 | locus YFR003C, strain YPI1, active compounds read low 0.992 | locus YFR019W, strain FAB1, active compounds read low 0.974 | locus YFR028C, strain CDC14, active compounds read low 0.981 | locus YGR040W, strain KSS1, active compounds read low 0.941 | locus YGR052W, strain FMP48, active compounds read low 1.04 | locus YGR092W, strain DBF2, active compounds read low 0.946 | locus YHR030C, strain SLT2, active compounds read low 0.937 | locus YHR079C, strain IRE1, active compounds read low 0.97 | locus YHR082C, strain KSP1, active compounds read low 0.995 | locus YHR205W, strain SCH9, active compounds read low 0.98 | locus YIL147C, strain SLN1, active compounds read low 0.981 | locus YJL095W, strain BCK1, active compounds read low 0.966 | locus YJL128C, strain PBS2, active compounds read low 0.967 | locus YJL157C, strain FAR1, active compounds read low 0.964 | locus YJR016C, strain ILV3, active compounds read low 0.993 | locus YJR066W, strain TOR1 (second series), active compounds read low 0.88 | locus YJR066W, strain TOR1, active compounds read low 0.965 | locus YKL048C, strain ELM1, active compounds read low 0.976 | locus YKL067W, strain YNK1, active compounds read low 0.956 | locus YKL101W, strain HSL1, active compounds read low 0.949 | locus YKL193C, strain SDS22, active compounds read low 0.984 | locus YKL203C, strain TOR2, active compounds read low 1 | locus YLR113W, strain HOG1, active compounds read low 0.957 | locus YLR133W, strain CKI1, active compounds read low 0.951 | locus YLR403W, strain SFP1, active compounds read low 0.957 | locus YML070W, strain DAK1, active compounds read low 0.958 | locus YMR001C, strain CDC5, active compounds read low 0.984 | locus YMR205C, strain PFK2 (second series), active compounds read low 0.957 | locus YMR277W, strain FCP1, active compounds read low 0.992 | locus YNL006W, strain LST8, active compounds read low 0.996 | locus YNL020C, strain ARK1, active compounds read low 0.96 | locus YNL161W, strain CBK1, active compounds read low 0.988 | locus YNL183C, strain NPR1, active compounds read low 0.97 | locus YNL207W, strain RIO2, active compounds read low 0.98 | locus YNL222W, strain SSU72, active compounds read low 0.988 | locus YNL307C, strain MCK1 (second series), active compounds read low 0.976 | locus YOL078W, strain AVO1, active compounds read low 0.991 | locus YOL136C, strain PFK27, active compounds read low 0.952 | locus YOR061W, strain CKA2, active compounds read low 0.948 | locus YOR119C, strain RIO1, active compounds read low 0.973 | locus YOR231W, strain MKK1, active compounds read low 0.98 | locus YOR329C, strain SCD5, active compounds read low 0.984 | locus YPL031C, strain PHO85, active compounds read low 0.955 | locus YPL153C, strain RAD53, active compounds read low 0.951 | locus YPL204W, strain HRR25, active compounds read low 0.95 | locus YPL209C, strain IPL1, active compounds read low 0.983 | locus YPL256C, strain CLN2, active compounds read low 0.945 | locus YPR025C, strain CCL1, active compounds read low 0.987 | locus YPR106W, strain ISR1, active compounds read low 0.985 | locus YPR111W, strain DBF20, active compounds read low 0.984 | strain NNK1, active compounds read low 0.982 | strain TSCII, active compounds read low 0.981

Reference: PubChem BioAssay AID1159580 (chemical genetic matrix, 2015)
